Assay results from PubChem BioAssay AID651679 (Broad Institute, 2012).
This is one part of the list. Calls of active or inactive are those of the source. The rule behind the calls is not given here.

target: Adenosylmethionine-8-amino-7-oxononanoate aminotransferase (Mycobacterium tuberculosis (strain ATCC 25618 / H37Rv)) (UniProt P9WQ81); experiment: inhibition of M. tuberculosis BioA aminotransferase – biochemical, plate reader, cherry-pick samples, set 03, dose response (AID 651679); settings: purified BioA enzyme;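 note: top concentration of the dilution series was 10 µM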
Sequence (P9WQ81 whole entry, looked up): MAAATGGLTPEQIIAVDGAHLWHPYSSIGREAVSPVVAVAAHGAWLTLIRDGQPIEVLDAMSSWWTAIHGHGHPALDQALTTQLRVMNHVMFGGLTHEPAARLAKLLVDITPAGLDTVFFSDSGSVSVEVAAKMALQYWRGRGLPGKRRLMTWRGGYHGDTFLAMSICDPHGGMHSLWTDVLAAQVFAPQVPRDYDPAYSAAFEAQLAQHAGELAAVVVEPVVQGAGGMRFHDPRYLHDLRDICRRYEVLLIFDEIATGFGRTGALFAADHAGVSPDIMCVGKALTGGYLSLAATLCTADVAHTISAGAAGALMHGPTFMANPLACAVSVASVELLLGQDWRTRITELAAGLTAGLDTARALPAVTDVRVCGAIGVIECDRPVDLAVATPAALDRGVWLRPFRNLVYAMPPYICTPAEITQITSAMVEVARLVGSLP

Compound	max activity
CC1(C)CC(=O)C=C(c2ccc3ncccc3c2)C1	-6.7% (inactive)
Cc1nc2nc(SCC(=O)NCc3ccco3)nn2c(C)c1Cc1ccccc1	-11.9% [at 0.16 µM] (inactive)
C=CCn1c(SCc2c(C(=O)OC)sc(N)c2C(=O)OC)nnc1-c1ccc(Cl)cc1	-8.75% (inactive)
C=C(C)CSc1nc(N)c2c3c(sc2n1)CCC3	-5.78% (inactive)
Cc1ccc(Cc2c(C)nc3nc(SCC(=O)NCCN4CCOCC4)nn3c2C)cc1	-9.07% (inactive)
CC(=O)c1ccc(N2CCN(C(=O)c3ccc4nc[nH]c4c3)CC2)cc1	5.95% [at 10 µM] (inactive)
O=C(CSc1n[nH]c(-c2cccnc2)n1)Nc1ccnc2ccccc12	-8.45% (inactive)
